Screening data deposited in PubChem BioAssay by National Center for Advancing Translational Sciences (NCATS).
Rab9 promoter act = qHTS Assay for Rab9 Promoter Activators. Huh7 Rab9 promoter-luciferase reporter, luminescence, 24 h. hit rate 2.8% among 320,000. AID 485297, 2010. Potency, µM (highest dose often 9.22 µM), inactives show top-dose activation, negative = inhibition, hits mostly activators; further: % of control where 0% means no effect; nearly all actives have a fitted effect of over 60% in size
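Rab9 promoter-driven luciferase in stably transfected Huh7 cells; 1500 cells/well rested 2 h, exposed to compound in DMSO for 24 h at 37 °C, 5% CO2. Luminescence read 10 min after adding luciferase reagent at ambient temperature.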
SMN2 splice enh = qHTS Assay for Enhancers of SMN2 Splice Variant Expression; HEK293 SMN2-luciferase splicing reporter, luminescence, 30-36 h; Potency, µM (doses to about 46.1 µM), inactives show at the top dose activity change, positive = activation, most hits filed as activators; hit rate 2.8% among 210,000; further: % of control where 0% means no effect; nearly all actives have a fitted effect of over 55% in size
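HEK293 cells carry an SMN2 minigene-luciferase reporter in which exon 7 inclusion puts luciferase in frame. Cells were seeded at 2000 cells/well, attached for 10-12 hours, then exposed to compounds for 30-36 hours at 37C before ONE-Glo luminescence.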
FLuc counter = qHTS profiling assay for firefly luciferase inhibitor/activator using purifed enzyme and Km concentrations of substrates (counterscreen for miR-21 project); Luciferin 4-monooxygenase (Photinus pyralis), P08659; purified FLuc, Km substrates, luminescence inhibition; Potency, µM (titrated, usually from 57.5 µM), without a hit: at the top dose activity change, negative = inhibition, actives largely listed as inhibitors; hit rate 6.9% among 360,000;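 further: plate controls were vehicle for no effect and reference inhibitor for full effect; nearly all actives have a fitted effect of over 55% in size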
Target sequence (P08659 whole entry, looked up): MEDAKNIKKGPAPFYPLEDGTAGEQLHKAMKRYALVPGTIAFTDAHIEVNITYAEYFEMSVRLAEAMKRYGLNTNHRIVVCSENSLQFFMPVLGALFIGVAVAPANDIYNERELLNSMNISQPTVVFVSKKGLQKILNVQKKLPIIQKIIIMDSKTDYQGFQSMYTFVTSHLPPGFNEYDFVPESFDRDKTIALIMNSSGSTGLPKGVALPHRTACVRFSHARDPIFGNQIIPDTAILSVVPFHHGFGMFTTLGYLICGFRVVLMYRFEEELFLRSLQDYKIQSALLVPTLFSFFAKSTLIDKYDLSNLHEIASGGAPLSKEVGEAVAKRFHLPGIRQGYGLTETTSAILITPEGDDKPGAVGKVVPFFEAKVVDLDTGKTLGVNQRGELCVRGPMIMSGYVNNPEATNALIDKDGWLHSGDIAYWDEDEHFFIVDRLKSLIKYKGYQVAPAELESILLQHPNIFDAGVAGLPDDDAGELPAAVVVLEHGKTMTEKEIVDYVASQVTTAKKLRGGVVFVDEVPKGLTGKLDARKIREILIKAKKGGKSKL
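Biochemical qHTS of compounds, final roughly 60 µM downward over six points, against 10 nM purified firefly luciferase using Km concentrations of substrates (10 uM D-luciferin, 10 uM ATP) in Tris acetate pH 7.5 buffer; luminescence output.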
ELG1 genotoxic = qHTS screen for small molecules that induce genotoxicity in human embryonic kidney (HEK293T) cells expressing luciferase-tagged ELG1. HEK293T ELG1-luciferase reporter, luminescence, 16 h. Potency, µM (highest dose often 46 µM), without a hit: at the top dose activity change, positive = activation, usual class: activators. hit rate 1.3% among 330,000. AID 504466, 2011; further: % of control where 0% means no effect; nearly all actives have a fitted effect of over 60% in size
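After overnight (16 hr) compound treatment at 37 °C, ELG1-luciferase HEK293T cells were lysed with ONE-Glo; luminescence quantified 30 min later at room temperature.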
KinaseGlo FLuc = Counterscreen for Luciferase (Kinase-Glo TM) Inhibition; hit rate 0.28% among 200,000; Luciferin 4-monooxygenase (Photuris pensylvanica), Q27757; Kinase-Glo luciferase, ATP luminescence, 8 min; Potency, µM (doses to about 38.3 µM), for the others: at the top dose activity change, negative = inhibition, hits mostly inhibitors; further: on the % scale 0 is the no-effect control and ±100 the full control effect; nearly all actives have a fitted effect of over 60% in size
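Compound is pinned into ATP-containing buffer (10 uM ATP, imidazole pH 7.2, 7 mM MgCl2). Kinase-Glo luciferase reagent is then added. Light output is recorded following an 8-min room-temperature incubation.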
NPC1 promoter act = qHTS Assay for NPC1 Promoter Activators; hit rate 2.4% among 320,000; Potency, µM (top dose mostly 9.22 µM), inactives show at the highest dose activation, usual class: activators; AID 485313, 2010; Huh7 NPC1 promoter luciferase reporter, 24 h; further: % of control where 0% means no effect; nearly all actives have a fitted effect of over 60% in size
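Stable NPC1-promoter luciferase Huh7 line; cpd (DMSO) 24 h, 37 °C, 5% CO2; Amplite luciferase reagent 10 min RT; luminescence readout. qHTS format.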
Numbers without * were called inactive; u = inconclusive; x = no result shown. Rows were chosen to be rich in hits. Some 7.5% of all compounds tested hit in one or more screens of this group. The call rests on the fitted dose curve; in most records, active means well fitted curve in the direction sought with a large enough effect; inconclusive means small, poorly fitted or top-dose-only effect, or another doubt; inactive means no such curve, though single readings can be large; an effect the other way counts as inactive or inconclusive. Potency means the concentration at half of the fitted maximal effect.

SMILES	Rab9 promoter act	SMN2 splice enh	FLuc counter	ELG1 genotoxic	KinaseGlo FLuc	NPC1 promoter act
CCCOC(=O)c1ccc(NC(=O)Cc2cccs2)cc1	u	x	19µM*	u	x	u
COc1ccc2oc(C(=O)OC(C)C(=O)Nc3ccc(N4CCOCC4)cc3)c(C)c2c1 (stereo not drawn)	-2.8%	x	-11.7%	5.6%	x	-5.0%
CCOc1ccc(NC(=O)C2CCCN(c3ccc(Sc4ccc(C)cc4)nn3)C2)cc1 (stereo not drawn)	x	-16.0%	5.0%	x	x	x
CCOc1ccc(CNC(=O)CCc2cn(Cc3ccccc3)c3ccccc23)cc1	-0.2%	-12.6%	-3.3%	1.2%	2.2%	-1.0%
CC(Nc1ccc(-c2nc(-c3cccnc3)no2)cc1[N+](=O)[O-])c1ccccc1 (stereo not drawn)	x	x	-1.3%	x	x	x
O=C(Nc1cc2c(cc1Br)OCCO2)c1cccs1	2.51µM*	22.4µM*	10.7µM*	11.6µM*	14.2%	2.82µM*
C/C(=N\NC(=O)c1ccccc1O)c1cccs1	0.562µM*	3.55µM*	7.57µM*	u	11.2µM*	0.562µM*
COc1ccc(S(=O)(=O)N2CCCc3ccccc32)cc1OC	-6.3%	x	19µM*	u	x	-2.3%
O=C(Nc1ccccc1C(=O)Nc1ccc(Br)cn1)c1ccccc1Cl	-8.0%	x	u	-3.0%	x	-4.0%
Cn1c(=NC(=O)COc2ccccc2)sc2ccccc21	2µM*	12.6µM*	13.5µM*	-0.2%	6.1%	3.55µM*
CC(=O)c1cccc(NC(=O)/C=C/c2ccc([N+](=O)[O-])s2)c1	-36.2%	-81.8%	-2.2%	2.91µM*	8.7%	-34.5%
O=C(NC(Cc1ccccc1)C(=O)O)/C(=C/c1cccc([N+](=O)[O-])c1)NC(=O)c1ccco1 (stereo not drawn)	-0.9%	x	1.1%	-0.8%	x	-0.4%
CCOc1ccc(/C=C\C(C)=N\O)cc1	2.24µM*	15.8µM*	8.49µM*	10.3µM*	-28.1%	2µM*
c1ccc(CNc2ncnc3c2cnn3-c2ccccc2)cc1	5.6%	x	u	u	x	-12.2%
CC(C)C(=O)Nc1c2c(nn1-c1ccc(F)cc1)CS(=O)(=O)C2	-1.1%	x	-0.8%	-3.9%	x	-0.2%
COc1ccccc1NC(=O)c1cc(-c2ccc(OC)c(OC)c2)nc2ccccc12	1.6%	x	9.53µM*	-1.5%	x	0.5%
Cc1csc(NC(=O)c2nc3nc(C)cc(C)n3n2)n1	3.98µM*	11.2µM*	21.3µM*	u	-9.7%	3.55µM*
Cc1ccc(C(=O)Cc2cc3ccccc3oc2=O)c(C)c1	0.794µM*	x	3.01µM*	u	x	1.41µM*
Cc1ccc(/C=N/NC(=O)C(O)c2ccccc2)o1 (stereo not drawn)	0.5%	x	-1.3%	0.6%	x	-1.5%
c1ccc(-c2cnc(CSc3nnc4ccccn34)o2)cc1	1µM*	11.2µM*	10.7µM*	4.11µM*	-6.4%	1.58µM*
O=C(Nc1ccc(Cl)cc1)Nc1ccccn1	2.24µM*	x	5.36µM*	u	x	2.82µM*
CCC1(CC)NC(=O)N(CC(=O)Nc2ccc(S(=O)(=O)N3CCOCC3)cc2)C1=O	0.7%	9.0%	5.4%	-5.3%	-3.7%	0.6%
O=S(=O)(c1ccccc1)N1CCC2(CCN(Cc3ccccc3)CC2)CC1	x	3.3%	x	x	-1.0%	x
CCOC(=O)c1ccc(NS(=O)(=O)c2c(C)nc3sccn3c2=O)cc1	0.1%	x	2.0%	-1.4%	x	-2.3%
COc1cccc(N=Nc2c(=O)[nH]n3c(C)cc(C)nc23)c1	1.0%	23.7%	-16.9%	0.2%	6.2%	-2.3%
Cc1ccc(-c2cn3c(n2)sc2cc(C(=O)NC(C)C45CC6CC(CC(C6)C4)C5)ccc23)cc1 (stereo not drawn)	x	x	-5.3%	x	x	x
Cc1cc(C)cc(OCC(=O)N(Cc2ccco2)Cc2ccccc2Cl)c1	x	-20.3%	-13.8%	x	x	x
Cc1ccccc1NC(=O)c1cc2ccccc2o1	u	x	8.49µM*	7.3µM*	x	3.98µM*
Cc1cccc(C)c1NC(=S)/N=C/N(C)C	-3.5%	-7.0%	0.7%	0.1%	1.5%	-7.1%
